Results on 129 molecules are retold here after paper PMC9574860, “Chemical Toolkit for PARK7: Potent, Selective, and High-Throughput” (Journal of Medicinal Chemistry, 2022).

The campaign covered roughly 7,900 compounds. About 400 (5.1%) showed an effect of 50% or more. This excerpt belongs to a sample that is enriched for strong results.

Chain of Parkinson's disease protein 7 (PARK7/DJ1) (Q99497 whole entry, looked up, the tested form may be a part): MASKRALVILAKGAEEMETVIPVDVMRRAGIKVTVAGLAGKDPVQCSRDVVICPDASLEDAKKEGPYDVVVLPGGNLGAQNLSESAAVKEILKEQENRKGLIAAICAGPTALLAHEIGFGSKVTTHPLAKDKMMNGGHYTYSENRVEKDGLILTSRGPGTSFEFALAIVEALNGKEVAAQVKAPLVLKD

This experiment addresses Parkinson's disease protein 7 (PARK7/DJ1) (human, UniProt Q99497). Briefly: primary screen, percent inhibition; read as competition with a fluorescent probe by fluorescence polarization; higher = more effect of the substance. The conditions noted are these: 100 µM. As for the experimental part: The screen was conducted using the conditions as described above in 1536-well plates (Corning 3724) with a reaction volume of 8 μL per well. The compound library containing 7887 covalent fragments was purchased at Enamine Ltd. and received as 100 mM DMSO stocks in 384 well LDV Echo plates (Labcyte LP-0200). Stock solutions of 0.26 μM PARK7 and 80 nM JYQ-107 were prepared. Using a Labcyte Echo550 acoustic dispenser, 8 nL of the DMSO stock solution of the library compounds was transferred from the source plates into the empty 1536-well screening plates to obtain a 100 μM final compound concentration. Next, PARK7 (6 μL, final concentration 0.2 μM) was dispensed using a Biotek MultiflowFX liquid dispenser and incubated for 2 h, followed by dispensing the probe JYQ-107 (2 μL, final concentration 20 nM). After 2 h incubation, the FP signal was recorded on a BMG Labtech PHERAstar plate reader (λex/em 480/520 nm). The relative loss of FP signal compared with reference controls was used to calculate the remaining enzyme activity.
Turning to `Sc1ccc2ccccc2n1`, the Inhibition % was found to be 14.2%. To `C=CC(=O)N1CC(=O)Nc2ccccc21` belongs 10%. The result for `Cc1ccc(C)c(Cn2cnc(C#N)n2)c1` reads 2.61%; that for `Cc1nc(C=CC(=O)N2CCc3sccc3C2)cs1`, 4.01%; that for `CC1(C)OB(c2cnc3ccnn3c2)OC1(C)C`, 5.87%.

For `CS(=O)(=O)c1ccccc1NC(=O)CCl`, the Inhibition % is 11.4%.

`Cc1ccccc1CCNC(=O)CCl`: the Inhibition % was found to be 8.29%. The result for `O=C(CN1CCSC1=O)Nc1ccc(Cl)c(Cl)c1` reads 0.617%; that for `CC1(C)CCC(OS(C)(=O)=O)CC1`, 16.9%; that for `Cc1cc(C(=O)Nc2cccc(S(=O)(=O)F)c2)nn1C(C)(C)C`, 32.8%. The result for `Cc1nn(S(=O)(=O)c2ccccc2)c(C)c1C` reads 6.77%. On to `Cn1cc(NS(=O)(=O)c2cccc(S(=O)(=O)F)c2)ccc1=O`, for which the Inhibition % is reported as 103%. To `CN(C)C(=O)c1csc(C(=O)CCl)c1` belongs 67.8%; to `O=C(CCCl)NC1CCCc2ccccc21` (stereo not drawn), 2.39%; to `O=C(CCl)N(C1CCCC1)C1CC1`, 51.2%.

Regarding `OB(O)c1ccc(OCC(F)(F)F)cc1F`, the Inhibition % is given as 13%. As for `Cc1cc(F)ccc1OS(=O)(=O)c1cnn(C)c1`, the Inhibition % came to 9.05%.

For the molecule `CN(C)S(=O)(=O)c1ccc(NC(=O)CCl)cc1`, the Inhibition % amounted to 84.2%. In the case of `CCOc1cc(C)c(C)cc1S(=O)(=O)n1ccnc1C`, the Inhibition % is 2.71%. `O=C(CCl)NCCc1ccc(Cl)cc1`: the Inhibition % turned out to be 41.2%. The result for `Cn1ccc(Nc2ccc(S(=O)(=O)F)cn2)n1` reads 4.77%; that for `CCC1CN(C(=O)CCl)CCO1` (stereo not drawn), 33.6%. In the case of `C=CC(=O)N1CCCN(C(=O)c2cccc(F)c2)CC1`, the Inhibition % is 2.43%. For the molecule `C=CC(=O)N1CCCN(CC2CCCO2)CC1` (stereo not drawn), the Inhibition % is given as 13.1%.

As to `O=C(CCl)c1ccccc1`, the Inhibition % amounted to 56.6%. On to `N#CC(c1ccccc1)N1CCN(C(=O)CCl)CC1` (stereo not drawn), for which the Inhibition % was 18.3%. The result for `C=CC(=O)N1CCCC(n2ccc(C(=O)NC)n2)C1` (stereo not drawn) reads 8.31%. To `CS(=O)(=O)N1CCc2cc(C(=O)CCl)ccc21` belongs 36.2%; to `Cc1cnc(=S)[nH]c1`, 8.44%. For the molecule `O=C(NCC1CCCC1)n1ccnc1`, the Inhibition % came out at 40.7%. The result for `COc1ccc(C(=O)CCl)c(OC)c1` reads 41.1%; that for `C=CC(=O)NC1CC(C(C)(C)C)C1` (stereo not drawn), 14%.

Regarding `Nc1ccc(S(=O)(=O)F)cc1`, the Inhibition % amounted to 5.99%. With `N#Cc1nccnc1N1CCC(C(F)(F)F)CC1`, the Inhibition % is listed as 2.52%. `CC(C)n1ccnc1C(=O)CCl`: the Inhibition % came out at 48.7%. As to `C=CC(=O)N1C[C@H](F)C[C@H]1C(N)=O`, the Inhibition % was 11.6%. As to `C=CC(=O)N1CCN(c2ccc(OC)cn2)CC1`, the Inhibition % was 5.59%. The result for `C=CC(=O)N1CC(n2nc(C)nc2C)C1` reads 9.38%. In the case of `O=C(CCl)c1ccc(CC(=O)N2CCOCC2)s1`, the Inhibition % turned out to be 7.37%. Take `O=C1OCCC1Sc1nnc(-c2ccncc2)o1` (stereo not drawn): the Inhibition % was found to be 6.02%.

With `CN(Cc1ccc(OC(F)F)cc1)C(=O)CCl`, the Inhibition % was 51.1%.

As to `O=C(C1CCOCC1)N1CCCC(CS(=O)(=O)F)C1` (stereo not drawn), the Inhibition % turned out to be 55.9%. To `O=S(=O)(F)c1ccc(S(=O)(=O)Nc2ccncc2)cc1` belongs 8.89%; to `O=C(O)[C@H]1CCCN1C(=O)C=Cc1ccccc1F`, 8.2%; to `CC1(C)OB(c2cccc(-n3ccnn3)c2)OC1(C)C`, 6.79%. On to `N#Cc1nc2cc(N)ccc2s1`, for which the Inhibition % is reported as 55.6%. On to `Sc1ccc(Cl)nn1`, for which the Inhibition % came out at 53.5%. To `C=C(Cl)CSc1nc(N)cc(N)n1` belongs 18.5%. To `O=C(CCl)NCCOc1ccc(Cl)cc1` belongs 20.3%; to `COc1cccc(C2CCCN2C(=O)CCl)c1` (stereo not drawn), 2.56%; to `Cc1cccc(NC2C=CS(=O)(=O)C2)c1` (stereo not drawn), 7.19%. Regarding `CN(C)CCn1c(S)nc2ccccc2c1=O`, the Inhibition % is 82.9%. To `COc1cc(C=C(C#N)C(N)=O)cc(Cl)c1OC(C)C` belongs 7.72%; to `CN(Cc1cccnc1)C(=O)n1ccnc1`, 10.8%; to `C=CC(=O)N1CCC(C)C(OC)C1` (stereo not drawn), 7.85%. On to `CC1(C)OC1c1ccccc1` (stereo not drawn), for which the Inhibition % stood at 13.4%. To `O=C(O)C=CC(=O)Nc1ccc2[nH]ncc2c1` belongs 77.7%.

On to `O=C(CCl)NC1CCCCNC1=O` (stereo not drawn), for which the Inhibition % worked out at 13.7%.

Turning to `O=C(CCl)N(Cc1ccco1)c1ccccc1`, the Inhibition % came out at 17.8%. The result for `Cc1noc(C)c1CNC(=O)CCl` reads 46.7%. The result for `N#Cc1ccnc(S)c1` reads 67%. To `CC(=O)c1ccc(S(=O)(=O)F)cc1` belongs 34.9%; to `CC(C)(C)OC(=O)N1CCCC(S(=O)(=O)F)C1` (stereo not drawn), 10.7%; to `Cc1csc(NS(=O)(=O)c2cccc(S(=O)(=O)F)c2)n1`, 83.9%.

`CCCc1nnc(NS(=O)(=O)c2ccc(S(=O)(=O)F)cc2)o1`: the Inhibition % is recorded as 49.9%. The result for `COc1ccc(N2CCN(C(=O)CCl)CC2)cc1` reads 28.8%; that for `COc1cc(NC(=O)CCl)c(Cl)cc1C(=O)O`, 13.3%.

`COC(=O)Nc1ccc(S(=O)(=O)F)cc1[N+](=O)[O-]`: the Inhibition % came out at 101%. For the molecule `O=S(=O)(F)c1ccc(S(=O)(=O)NC2CCCC2O)cc1` (stereo not drawn), the Inhibition % amounted to 16.5%.

For the molecule `O=C(CCl)NCc1cccc(NC(=O)C2CC2)c1`, the Inhibition % is 11.4%. As for `CC(C)CC(=O)NNS(=O)(=O)c1cccc(S(=O)(=O)F)c1`, the Inhibition % amounted to 98.2%. To `C=CC(=O)NCC1CCC=CO1` (stereo not drawn) belongs 6.04%. Consider `C=CC(=O)N1CCCc2c1nc[nH]c2=O`, for which the Inhibition % came to 20.2%. Take `CN1CCC(CNc2ccc(C#N)nc2)CC1`: the Inhibition % came out at 1.29%. The result for `CN(C(=O)CCl)C1CCS(=O)(=O)C1` (stereo not drawn) reads 8.14%. The result for `O=c1c2ccccc2ccn1CCS(=O)(=O)F` reads 95.1%; that for `O=c1onc(-c2ccccn2)n1C1C=CCCC1` (stereo not drawn), 5.08%. Consider `O=S(=O)(F)c1ccc2cnccc2c1`, for which the Inhibition % came out at 86.1%.

Consider `C=CC(=O)NCCc1cnn(C)c1`, for which the Inhibition % was found to be 3.91%. Regarding `O=C(CCCl)Nc1ccc2c(c1)CCC2`, the Inhibition % is given as 4.93%.

As to `Cl.Nc1cccc2cc(S(=O)(=O)F)ccc12`, the Inhibition % amounted to 65.6%. To `C=CC(=O)N1CCC(S(=O)(=O)C(C)C)CC1` belongs 5.57%. For the molecule `N#Cc1ccc(Cl)cc1N1CCC(C2OCCO2)CC1`, the Inhibition % came out at 2.51%. For the molecule `NC(=O)c1ccc(OCCCl)cc1`, the Inhibition % was -3.9%. Turning to `Cc1nn(-c2ccccc2)c(O)c1C(=O)CCl`, the Inhibition % was 64.4%.

Take `CC1(C)OB(c2cccc(CN3CCCC3)c2)OC1(C)C.Cl`: the Inhibition % is reported as 6.39%. As for `N#Cc1ccc2c(n1)CCCC2`, the Inhibition % was found to be 7.43%. To `O=C(O)c1csc(C(=O)CCl)c1` belongs 102%; to `C=CC(=O)Nc1ccc2c(c1)CCCO2`, 7.61%; to `COc1ccccc1CNC(=O)n1ccnc1`, 5.2%.

In the case of `O=C(CCl)Nc1ccc(F)c(F)c1F`, the Inhibition % is listed as 32.8%.

Consider `CN(C(=O)CC1OCCCO1)C1CCCCC1`, for which the Inhibition % is 3.82%. To `Cc1nn(-c2ccccc2)c(C)c1C=C(C#N)C(=O)O` belongs 6.36%. `O=C(CCl)Nc1cccc(S(=O)(=O)N=C2CCCN2)c1`: the Inhibition % was determined as 18.3%. The result for `C=CC(=O)Nc1cccc(OC(F)F)c1` reads 4.3%; that for `Cc1nn(C)c(Cl)c1C=CC(=O)N1CCC(CN)CC1.Cl`, 15.7%. To `CNC(=O)Oc1cccc(N)c1` belongs 20.5%; to `O=C(CCl)Nc1ccc(I)cc1`, 93.2%. The result for `CN(Cc1ccccc1Br)C(=O)CCl` reads 93.9%; that for `Cl.O=S(=O)(F)C1CCCNC1` (stereo not drawn), 8.33%; that for `O=Cc1cccc(C(=O)O)c1O`, 24.2%. Regarding `O=S(=O)(C=Cc1ccccc1)Nc1ccc(F)c(F)c1`, the Inhibition % was 1.18%. To `C=CC(=O)NC(C)c1csnn1` (stereo not drawn) belongs 10%; to `CNC(=O)Oc1cccc(O)c1`, 37.6%; to `COc1cc(C)c(C)cc1S(=O)(=O)n1cccn1`, 6.67%. With `CS(=O)(=O)OC1CCOC(c2ccncc2)C1` (stereo not drawn), the Inhibition % came out at 7.05%. To `C=CC(=O)NCC1c2ccccc2C(=O)N1C` (stereo not drawn) belongs 7.14%; to `C=CC(=O)N1CCN(CC(C)C)C(=O)C1C` (stereo not drawn), 0.151%; to `Cl.O=C(CCl)Nc1ccncc1`, 14.4%.

On to `O=c1c2ccsc2ncn1CCS(=O)(=O)F`, for which the Inhibition % worked out at 19.7%. For `CS(=O)(=O)c1ccc(C(=O)CCl)cc1`, the Inhibition % was 87.3%. Consider `COc1ccccc1CS`, for which the Inhibition % was 1.46%. On to `C=CC(=O)N(C)Cc1cnc(N(C)C)nc1`, for which the Inhibition % turned out to be 5.02%. The result for `COc1ccc(NC(=O)CCCl)cc1` reads 4.56%; that for `C=CC(=O)N1CCN2CCOCC2C1` (stereo not drawn), 8.35%. The result for `C=CC(=O)N1CCC(CN(C)Cc2scnc2C)C1` (stereo not drawn) reads 13.2%; that for `CC(C)CC(=O)Nc1ccc(C(=O)CCl)cc1`, 3.15%; that for `C=CCNC(=O)C(C#N)=Cc1cccc(O)c1`, 4.34%.

As to `N#Cc1ccncc1C(=O)O`, the Inhibition % was 12.3%. To `COc1ccc(B2OC(C)(C)C(C)(C)O2)c(N)c1` belongs 56%. Regarding `C=CC(=O)NCCc1cncnc1`, the Inhibition % is listed as 10.1%. In the case of `CN(c1ccccc1)S(=O)(=O)C=Cc1ccccc1`, the Inhibition % amounted to 4.34%. The result for `O=C1CC(c2ccccc2)N1` (stereo not drawn) reads 7.05%. `O=S(=O)(F)c1ccc(Nc2ccc(F)cc2)nc1`: the Inhibition % came to 2.34%. Consider `C=CC(=O)Nc1nsc(N2CCCC2)n1`, for which the Inhibition % is reported as 16%. To `CN(c1ccccc1)S(=O)(=O)c1ccccc1S(=O)(=O)F` belongs 96.6%; to `Cl.O=C(CCl)c1c[nH]c2ncccc12`, 10.6%. To `Cn1cc(S(=O)(=O)Oc2cccc(F)c2)c(=O)n(C)c1=O` belongs 5.3%. The result for `COc1ccc(S(=O)(=O)F)cc1C(=O)O` reads 20.2%.
